# Measured values taken from PubChem BioAssay.
# Test: small-molecule microarray binders of probe aNog, primary screen, biochemical, biotinylated probe, 635/667 nm fluorescence (AID 1115);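 note: probe is biotinylated aNog protein used at 0.15 µg/mL for 1 h at 4 C; z-score combines 667 nm fluorescence of each spot with its signal to noise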
# Details: higher = more signal
row,Compound,composite z-score
1,CCOC(=O)C[C@H]1[C@H](OC(=O)c2ccccc2-c2ccccc2)[C@@H](NC(=O)c2ccc(-c3ccccc3)cc2)c2cc(OCCCO)ccc2N1C(=O)c1ccc2ccccc2n1,0.233
2,C=CCC(OC(C)=O)[C@@H]1[C@@H](N(Cc2ccc(-c3ccccc3)cc2)C(=O)Cc2ccc(F)cc2)c2cc(OCCCO)ccc2N1C(=O)Cc1ccc(OC)cc1 (stereo not given in full),-0.394
3,O=C(NCC(F)(F)F)[C@@H]1c2ccccc2C(=O)N(Cc2ccc(OC(F)(F)F)cc2)[C@H]1c1ccc(CO)cc1,-0.224
4,COC(=O)CCCCCCC(=O)Nc1ccc(NC(=O)CCCC[P+](c2ccccc2)(c2ccccc2)c2ccccc2)cc1,-0.209
5,CCCCCCc1nc(C2CC2)cc2c1[Si](C(C)C)(C(C)C)OC2,-0.0784
6,O=C1O[C@H](c2ccccc2)[C@H](c2ccccc2)N2[C@H]1[C@@H](C(=O)Nc1nc3ccccc3s1)[C@]1(C(=O)Nc3ccccc31)[C@H]2c1ccc(OCCO)cc1,-0.411
7,C=C(/C(=C/C[C@H](OC(=O)c1ccncc1)c1ccc(CO)o1)c1cc(C(=O)OC)ccc1OC)C(C)C,-0.0247
8,CN(C)C(=O)[C@@]1(CCS(=O)(=O)c2ccccc2)N=C(c2ccc(OCCCO)cc2)O[C@H]1c1ccccc1,0.812
9,O=C1OCCC/C=C\[C@H]2OC34C=CCN(CCN5CCOCC5)C(=O)[C@H]3N(CCCCCCO)C(=O)[C@@H]4C12 (stereo not given in full),-0.103
10,O=C1C2C=CC(C(O)c3ccc(Br)cc3)N(Nc3ccccc3F)C2C(=O)N1c1ccccc1 (stereo not given),-0.571
11,CCCCC(=C=CC[C@@H](O)c1ccccc1OCCO)C[C@@H](O)COCc1ccccc1,-0.124
12,O=C1O[C@@H](c2ccccc2)[C@@H](c2ccccc2)N2[C@@H](c3ccc(O)cc3)[C@]3(C(=O)Nc4ccc(C#CC5=CCCCC5)cc43)[C@@H](C(=O)NC[C@H](O)c3ccccc3)[C@H]12,0.654
13,NC(=O)NCC#Cc1ccc2c(c1)[C@]1(C(=O)N2)[C@H](C(=O)NC[C@H](O)c2ccccc2)[C@H]2C(=O)O[C@H](c3ccccc3)[C@H](c3ccccc3)N2[C@@H]1c1ccc(OCCO)cc1,-0.418
14,CC(C)N1CC=CC23O[C@@H]4C=CCOC(=O)[C@@H]4[C@H]2C(=O)N(CCCO)[C@@H]3C1=O (stereo not given in full),-0.196
15,N#Cc1ccc(C(O)C2C=CC3C(=O)N(c4ccccc4)C(=O)C3N2Nc2ccccc2)cc1 (stereo not given),1.09
16,CCCCN1CC=CC23O[C@@H]4/C=C\CCC(C)OC(=O)C4[C@H]2C(=O)N(C(CO)C(C)C)[C@@H]3C1=O (stereo not given in full),-0.278
17,C=CCN1Cc2ccccc2[C@H]2OC(c3ccc(OCCCO)cc3)=N[C@@]2(CC=C)C1=O,-0.44
18,CC(CO)N1C(=O)[C@@H]2[C@H]3C(=O)OCC=C[C@H]3OC23C=CCN(CCN2CCOCC2)C(=O)[C@@H]13 (stereo not given in full),-0.5

row,Compound,composite z-score
1,CCCCCCc1nc(-c2cc(C)c(OC)c(C)c2)c(C)c2c1[Si](C(C)C)(C(C)C)OC2,0.116
2,C=C(COC)/C(=C/C[C@H](OC(=O)c1ccncc1)c1ccccc1OCCO)c1cnc2ccccc2c1,0.0481
3,CO[C@H]1O[C@H](CO)[C@@H](OC(=O)Nc2ccc3c(c2)OCO3)[C@H](OC(=O)c2cc3ccccc3[nH]2)[C@H]1OC(=O)c1cc2ccccc2[nH]1,-0.315
4,O=C1N(Cc2ccccc2)c2ccccc2[C@@H]2OC(c3ccc(OCCCO)cc3)=N[C@]12Cc1ccccc1,0.0705
5,CCOC(=O)c1ccc(NC(=O)O[C@H]2[C@H](OC(=O)Nc3ccc4c(c3)OCO4)[C@@H](OC(=O)Nc3ccc4c(c3)OCO4)[C@@H](OC)O[C@@H]2CO)cc1,1.08
6,C=CCC(OC(C)=O)[C@@H]1[C@@H](N(Cc2cccc3ccccc23)C(=O)Cc2ccc(OC)cc2)c2cc(OCCCO)ccc2N1C(=O)c1ccc2ccccc2n1 (stereo not given in full),-0.456
7,COCCCNC(=O)[C@@]1(Cc2ccccc2CN=[N+]=[N-])N=C(c2ccc(OCCCO)cc2)O[C@H]1c1ccccc1,0.999
8,COC(=O)[C@@]1(Cc2ccccc2)[C@H]2c3cc(C(=O)N(C)C)n(CCc4ccc(O)c(OC)c4)c3C[C@H]2CN1C(=O)c1ccccc1,0.974
9,CN1C(=O)C2C=CC(C(O)COCc3ccccc3)N(N(c3ccccc3)c3ccccc3)C2C1=O (stereo not given),0.773
10,CC(c1ccccc1)C(O)C1C=CC2C(=O)N(c3ccccc3)C(=O)C2N1Nc1ccc([N+](=O)[O-])cc1 (stereo not given),0.457
11,[N-]=[N+]=NCc1ccccc1[C@H]1OC(c2ccc(OCCCO)cc2)=N[C@@]1(CCS(=O)(=O)c1ccccc1)C(=O)N1CCCCC1,1.15
12,[N-]=[N+]=Nc1ccccc1C[C@]1(C(N)=O)N=C(c2ccc(OCCCO)cc2)O[C@H]1c1ccccc1N=[N+]=[N-],1.03
13,COc1cc(CO)cc(I)c1O[C@H]1C=C(C(=O)NCCO)C[C@@H](NCc2ccc(F)cc2)[C@@H]1O,-0.506
14,CCCC[C@@H]1C[C@H]1[C@@H](NC(=O)c1cccs1)c1ccc(C(F)(F)F)cc1,0.277
15,COCCOC(=O)N1C(=O)[C@@]2(c3cc(C#CC4=CCCCC4)ccc31)[C@H](C(N)=O)[C@H]1C(=O)O[C@H](c3ccccc3)[C@H](c3ccccc3)N1[C@@H]2c1ccccc1OCCO,0.0157
16,O=C1OCCC=C[C@H]2OC34C=CCN(Cn5nnc6ccccc65)C(=O)[C@H]3N(CCCCCCO)C(=O)[C@@H]4C12 (stereo not given in full),-0.142
17,Cc1ccc(S[C@]2(C(=O)O)CC(=O)N(Cc3cc(C(F)(F)F)cc(C(F)(F)F)c3)[C@@H]2c2ccc(CO)cc2)cc1,-0.0733
